Source: PubChem (several laboratories)
CYP2C19 activ – human CYP2C19 activators, primary screen, biochemical, luminescence; Cytochrome P450 2C19 (Homo sapiens), P33261; recombinant CYP2C19, luciferin-H EGE luminescence; active compounds read high; 0 = fully inhibited enzyme, 1 = untreated enzyme; activation factor at 5 µM; 96,000 tested, under 10 active;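 active means activation factor of at least 2 at 5 µM in the primary screen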;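 further: 0 = wells with 2.5 mM tranylcypromine and 1 = vehicle-only wells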
CYP2C9 inh – blockers of cytochrome P450 2C9 activity – biochemical, luminescence, ADME assay, primary screen; P11712; CYP2C9 Supersomes, luciferin-H conversion; inhibition, % at 5 µM; 96,000 tested, 20% active;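 active means blocking of liver enzyme CYP2C9 beyond about 50% at 5 µM, limit read from the data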
Target sequence (P11712 whole entry, looked up): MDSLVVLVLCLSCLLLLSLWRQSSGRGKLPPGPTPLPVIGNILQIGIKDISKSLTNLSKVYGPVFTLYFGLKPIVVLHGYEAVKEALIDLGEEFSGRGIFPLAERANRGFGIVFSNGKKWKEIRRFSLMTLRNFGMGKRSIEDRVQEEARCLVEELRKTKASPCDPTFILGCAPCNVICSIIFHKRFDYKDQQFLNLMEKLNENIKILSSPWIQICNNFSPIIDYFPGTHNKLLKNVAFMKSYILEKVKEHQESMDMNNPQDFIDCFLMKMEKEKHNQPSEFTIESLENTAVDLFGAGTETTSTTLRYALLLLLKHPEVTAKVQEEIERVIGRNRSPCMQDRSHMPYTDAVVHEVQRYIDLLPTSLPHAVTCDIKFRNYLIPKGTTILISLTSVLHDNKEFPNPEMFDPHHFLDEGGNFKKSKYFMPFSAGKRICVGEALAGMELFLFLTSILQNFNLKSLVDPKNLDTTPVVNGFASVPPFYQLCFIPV
CYP2C19 inhib – blockers of cytochrome P450 2C19 activity – biochemical, luminescence, ADME assay, primary screen | P33261 | CYP2C19 Supersomes, luciferin-H EGE luminescence, 30 min | inhibition, % at 5 µM | 96,000 tested, 21% active | AID 778, 2007;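 active means CYP2C19 inhibition above a set limit at 5 µM in the primary screen, cut at about 50% in these data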;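 further: plate controls were negative control wells for no effect and 2.5 mM tranylcypromine positive control for full effect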
PostGolgi yeast – phenotypic screen on post-Golgi transport, primary screen | post-Golgi transport phenotypic cell assay | inhibition, % at 10 µM | 98,000 tested, 0.9% active | AID 739, 2007;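 further: yeast cells grown in 1536-well plates; yeast grown about 18 h at 30C before absorbance read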
PostGolgi ctrl – growth inhibition of yeast control strain, primary screen, counter-screen for post-Golgi transport modulator project. efflux-deficient yeast background strain, growth absorbance A615, 16 h. 98,000 tested, 5% active. inhibition, % at 10 µM. AID 738, 2007
CYP2C9 act – human CYP2C9 activators, primary screen, biochemical, luminescence. Cytochrome P450 2C9 (Homo sapiens), P11712. recombinant CYP2C9, luciferin-H conversion; active compounds read high; factor 1 = untreated enzyme, 0 = blocked. activation factor at 5 µM. 96,000 tested, 1.4% active. AID 1024, 2008;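 active means activation factor of 2 or more for CYP2C9 at a 5 µM dose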;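 further: 0 = sulfaphenazole-blocked wells and 1 = vehicle-only wells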
Numbers without * were called inactive; / = no result shown. Compounds with a hit are over-represented: about 32% of the library has one in this group of screens. Unless noted, no stated cut-off is given here; in the data, active means inhibition above about 30%; inactive means the rest.

SMILES	CYP2C19 activ	CYP2C9 inh	CYP2C19 inhib	PostGolgi yeast	PostGolgi ctrl	CYP2C9 act
CCNC(=O)CSc1nc2ccccc2c(=O)n1-c1cc(OC)ccc1OC	0.5	72.8*	49.4	5.2	2.9	0.3
Cc1ccc(Cn2c(NCCCn3ccnc3)nc3c2c(=O)n(C)c(=O)n3C)cc1	0	98.7*	98.0*	-3.2	4.7	0
Cc1c(NC(=O)CCCCCN2C(=O)C3C4C=CC(C4)C3C2=O)c(=O)n(-c2ccccc2)n1C (stereo not given)	1.2	9.5	-15.2	0.6	18.6	0.9
CN(c1cccc(NC(=O)Cc2ccccc2)c1)S(C)(=O)=O	0.7	15.0	31.4	0.0	-1.1	0.8
Cc1cc(-c2ccccc2)nc2cc(C(=O)NCCCn3ccnc3)nn12	/	/	/	8.1	8.1	/
COc1ccc(C(=O)NCc2n[nH]c(=S)n2-c2ccccc2)cc1OC	0.8	11.5	21.4	-1.4	-2.6	0.9
COC(=O)c1cc(-c2ccc(OC)c(OC)c2)n[nH]1	0.4	21.4	55.0*	-3.9	-0.2	0.8
COCc1nnc(NS(=O)(=O)c2ccc(C)cc2)s1	1.1	52.1*	-7.4	1.5	1.5	0.5
CCN(C(=O)c1coc(=O)c2ccccc12)c1cc(OC)ccc1OC	0.6	64.0*	37.5	-5.4	37.6*	0.4
CC(=NCCN1CCNCC1)C1=C(O)CC(C)(C)CC1=O	1	13.2	2.0	1.9	6.2	0.9
COc1cccc(-n2nc(-c3ccnn3-c3ccc(F)cc3)c(=O)n(C)c2=O)c1	0.3	80.1*	66.6*	7.7	20.2	0.2
O=C(CSc1nnc(CNC(=O)c2cccs2)o1)c1ccc(Cl)cc1	0.9	33.8	14.4	11.0	-4.3	0.7
CCOC(=O)C1=C(CSc2nc3ccccc3s2)NC(=O)NC1c1cc(C)ccc1C (stereo not given)	0.3	78.0*	67.8*	12.0	37.1*	0.2
O=C(COC(=O)CCCc1c[nH]c2ccccc12)Nc1ccc2c(c1)OCO2	0.3	21.5	72.6*	-1.7	3.1	0.8
CCOc1cc(/C=C2/C(=N)N3OC(C)=CC3=NC2=O)ccc1OCCOc1ccccc1	0.6	61.7*	41.3	-5.5	4.2	0.4
O=C(NCc1ccco1)c1cc2n(n1)C(C(F)(F)F)CC(c1ccc(F)cc1)N2 (stereo not given)	1.1	34.1	-11.5	-3.0	4.6	0.7
Cc1ccc(Nc2cc(C)nc(-c3ccccc3O)n2)cc1	0.8	55.3*	20.0	-3.7	39.6*	0.4
Cc1ccc(NC(=O)CN2CCN(c3ccccn3)CC2)c(Cl)c1	0.5	86.1*	54.9*	-16.8	4.7	0.1
O=C(OCCCN=C1NS(=O)(=O)c2ccccc21)c1ccccc1F	0.7	28.2	27.6	3.1	3.3	0.7
Cc1ccc(Sc2nnc(Cc3ccccc3)c3ccccc23)cc1	0.9	-42.5	9.2	8.7	33.8*	1.4
COc1ccccc1NC(=O)CNS(=O)(=O)c1ccccc1	0	-53.5	96.0*	4.6	0.0	1.5
CCOC(=O)C1CCN(c2cc(C)nc3cc(-c4cccc(F)c4)nn23)CC1	0.7	16.5	26.3	8.3	2.0	0.8
CCCCc1nnc(NC(=O)C(C)Sc2nc(C)cc(=O)[nH]2)s1 (stereo not given)	0.9	22.7	13.1	-3.3	5.3	0.8
CCC(C)Nc1nc(-c2cccc(OC)c2O)nc2ccccc12 (stereo not given)	/	/	/	25.4	72.5*	/
CC(C)(C)NS(=O)(=O)c1ccc(NS(=O)(=O)Cc2ccccc2)cc1	0.3	81.2*	71.8*	-3.7	8.2	0.2
SMILES	CYP2C19 activ	CYP2C9 inh	CYP2C19 inhib	PostGolgi yeast	PostGolgi ctrl	CYP2C9 act
COc1ccc(C(=O)Nn2c(SCC(=O)NCc3ccccc3)nc3ccccc3c2=O)cc1	0.9	74.1*	5.1	-0.8	6.3	0.3
CC(=O)Nc1ccc(S(=O)(=O)NC2(C(F)(F)F)NC(=O)N(c3ccc(Cl)cc3)C2=O)cc1 (stereo not given)	1	22.4	1.4	-5.2	-3.8	0.8
CCC(C)Nc1nc(CN2CCOCC2)nc2sc3c(c12)CCC3 (stereo not given)	0.9	30.9	8.9	12.5	-0.6	0.7
O=C(Nc1nccs1)c1cc(S(=O)(=O)N2CCOCC2)ccc1Cl	0.9	4.6	5.7	/	/	1
O=C(CN(Cc1ccccc1Cl)C(=O)Cn1nnc(-c2cccs2)n1)NCC1CCCO1 (stereo not given)	0.7	40.1	26.8	0.0	14.8	0.6
CCS(=O)(=O)N1CCC(C(=O)NCCCN2CCCC2)CC1	1.2	-18.8	-20.5	-1.2	5.3	1.2
COC(=O)CSc1ccccc1C(=O)OC	0.8	13.3	20.5	7.5	15.4	0.9
c1ccc2c(c1)nc(NCC1CCCO1)c1nnnn12 (stereo not given)	/	/	/	5.2	15.2	/
CCCCn1nc(NC(=O)c2cccs2)c2cc3cc(OC)ccc3nc21	0.8	64.2*	16.8	1.8	16.6	0.4
CCn1c2ccccc2c2cc(NC(=O)c3cccc(OC)c3)ccc21	1	-37.9	4.6	-8.2	9.1	1.4
O=C(CCc1ccccc1)Nc1cc(C(F)(F)F)ccc1Cl	0.4	-290.6	62.0*	5.7	10.7	3.9*
O=C(CC1Nc2ccccc2NC1=O)Nc1cc(Cl)cc(Cl)c1 (stereo not given)	0.6	20.1	35.7	12.3	66.8*	0.8
CCN(CC)S(=O)(=O)c1ccc(Cl)c(C(=O)Oc2cccc(-c3cnc4ccccc4n3)c2)c1	0.8	46.2	17.3	8.7	1.7	0.5
C/C(=N\NC(=O)c1c(Cl)c(C)nn1C)c1cccc(NC(=O)COc2ccc(Cl)cc2)c1	0.7	40.5	34.5	29.8	5.0	0.6
Cc1nn(-c2ccc(C(=O)O)cc2)c(C)c1Oc1ccccc1O	1.2	-22.2	-17.0	-7.1	2.5	1.2
Cc1nnc(N2CCc3ccccc3C2)[nH]c1=O	1	-0.5	-0.5	-3.1	-4.1	1
c1ccc(-c2cc(CSc3nc4ccccc4[nH]3)on2)cc1	0.7	62.1*	28.0	6.4	11.4	0.4
CCOC(=O)c1cc(C#N)c(Oc2ccccc2OC)nc1-c1ccccc1	0.6	64.4*	42.4	4.0	27.0	0.4
O=C(NC(NC(=S)Nc1cc(Cl)ccc1Cl)C(Cl)(Cl)Cl)c1ccco1 (stereo not given)	0.2	96.7*	80.7*	5.9	1.2	0
O=S(=O)(c1cccc(S(=O)(=O)N2CCOCC2)c1)N1CCCCC1	0.6	23.8	41.4	-3.1	-8.2	0.8
O=C1CC(c2ccc(Cl)cc2)CC(O)=C1C=NCc1ccc(Cl)c(Cl)c1 (stereo not given)	0.8	39.8	19.6	-7.3	8.1	0.6
CCOc1ccc(N=Nc2c(=O)[nH]n3c(=O)cc(C)[nH]c23)cc1	0.4	31.4	63.3*	-0.2	-5.5	0.7
CCOC(=O)c1cn[nH]c1N	0.9	2.7	10.1	3.6	13.2	1
COc1ccc2oc(C)c(C(N)=O)c2c1	0.9	-7.0	8.1	17.0	-1.1	1.1
COc1ccccc1NC(=O)NS(=O)(=O)c1ccc(C)cc1	1	47.2	1.2	-6.3	-1.1	0.5
Cc1cc(C2N=C(N)Nc3nc4ccccc4n32)c(C)n1-c1ccccc1Cl (stereo not given)	0.3	79.8*	68.9*	9.2	12.7	0.2
CCOc1ccc(-c2cc(C(=O)NCCCN3CCN(CC)CC3)c3ccccc3n2)cc1	1.1	18.8	-7.0	1.4	12.5	0.8
